In the library only some 7.3% were active in any assay of this set; here they are far more common.
HCMV antiviral: qHTS Assay for inhibitors of the human cytomegalovirus (HCMV) | HFF cells, HCMV-luciferase reporter, 72 h; hits give low values | activity change, negative = inhibition, % at 57.5 µM | 410,000 compounds, 4.5% hits | AID 1259415, 2018; in the data active means activity change below about -60%; inconclusive means no clear call, values can overlap the other calls; inactive means above about -39%
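Cell-based, HFFs, 1000 cells/well, 16 h 37C; cpds in DMSO + HCMV-luc, MOI 1 PFU/cell; 72 h 37C; OneGlo luminescence after 5 min RT; norm. to buffer vs Salinomycin 10uM.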
FMDV inh: High Throughput Screening for Foot and Mouth Disease Virus Antivirals. Potency, µM (highest dose often 57.9 µM), most hits filed as inhibitors. FMDV antiviral cell-based qHTS. 410,000 compounds, 1.2% hits; calls by dose curve; tested in HEK293T cells; further: read-out not given here; nearly all actives have a fitted effect of over 45% in size
Vaccinia mCherry: qHTS for Stage-Specific Inhibitors of Vaccinia Orthopoxvirus: mCherry Reporter Primary qHTS. 310,000 compounds, 0.63% hits. Vaccinia virus mCherry reporter infection, fluorescence. Potency, µM (series often up to 36.5 µM), actives largely listed as inhibitors. AID 720579, 2013; calls by dose curve; tested in A549 cells; further: nearly all actives have a fitted effect of over 35% in size
Vaccinia Venus: qHTS for Stage-Specific Inhibitors of Vaccinia Orthopoxvirus: Venus Reporter Primary qHTS | Vaccinia virus Venus reporter expression, fluorescence | Potency, µM (doses to about 36.5 µM), hits mostly inhibitors | 330,000 compounds, 0.46% hits; calls by dose curve; tested in A549 cells; further: nearly all actives have a fitted effect of over 30% in size
HCV inh: qHTS Assay for Inhibitors of Hepatitis C Virus (HCV). Huh7.5.1 HCVcc-Cre infection, luciferase reporter, 44 h. Potency, µM (highest dose often 41.8 µM), most hits filed as inhibitors. 340,000 compounds, 3.4% hits; active means well fitted inhibition curve with a large enough effect; inconclusive means small, poorly fitted or top-dose-only effect, or another doubt; inactive means no such curve, though single readings can be large or run the other way
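Reporter virus HCVcc-Cre (~0.5 moi) infects cells exposed to compound; seeding density 1,000 cells/well with 4 h settling beforehand. Luminescence, 15 sec read, taken 44 h post-infection following a 15 min RT substrate incubation.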
Numbers stand for hits; i = inactive; ? = inconclusive; nt = not tested or not shown; ! = a repeat was not active; [ ] = another dose, or the depositor's remark.

SMILES	HCMV antiviral	FMDV inh	Vaccinia mCherry	Vaccinia Venus	HCV inh
CCc1ccc(-n2c(SCc3ccccc3C)nc3[nH]ncc3c2=O)cc1	?	i	i	i	nt
COc1cccc(CN2CCc3ccc(NC(=O)CCc4ccc(C)cc4)cc3C2)c1O	-60.6	?	nt	nt	11.2µM
O=C(NCCc1ccc(Cl)cc1)C(=O)NCC(c1ccc2c(c1)OCO2)N1CCOCC1 (configuration not stated)	i	i	i	i	nt
Cc1cc2nc(/N=C(\N)NC(=O)C(C)C)nc(C)c2cc1C	i	i	?	1µM	11µM
CSc1ccc(CCNC(=O)c2cc3cc(S(=O)(=O)N4CCCCC4)ccc3n2C)cc1	-67	?	i	i	nt
CCCS(=O)(=O)N1CCN(Cc2ccc(OCc3ccccc3)c(OC)c2)CC1	?	nt	i	i	10µM
COCCCNCCCOc1ccc(C)cc1Br	-63	i	i	i	i
S=C1NCCOc2ccccc21	i	nt	nt	nt	nt
CN1CCN(c2ccc(NC(=O)c3ccc(Oc4ccccc4)cc3)cc2)CC1	i	i	i	i	?
CN(c1ccc(C(=O)Nc2ccc(S(=O)(=O)N3CCCC3)cc2)cc1)S(C)(=O)=O	-98	?	i	i	5µM
Cc1cccc(-n2nnnc2SCC(=O)Nc2ccc(N3CCN(C)CC3)cc2)c1	-66	i	nt	nt	i
COc1ccc(Br)cc1Cn1nnc(C(=O)Nc2ccc(C)cc2C)c1N	-74	i	?	i	nt
CCOC(=O)c1sc(Nc2nc3cc4c(cc3s2)OCO4)cc1C	i	i	i	i	?
CCNC(=O)c1cnc2sc(N3CCCCCC3)nn2c1=O	i	i	i	i	nt
CCOC(=O)c1nc(Nc2ccccc2OC)c2ccccc2n1	i	i	i	i	nt
Cc1ccc(OCC(=O)c2cc(C)n(-c3cc(C)on3)c2C)c([N+](=O)[O-])n1	i	i	i	i	?
CC(C)Oc1ccc(C(=O)Nc2ccc3oc(-c4ccncc4)nc3c2)cc1	i	?	i	i	nt
Cc1ccc(S(=O)(=O)N[C@@H](Cc2ccccc2)C(=O)CCl)cc1	i	32µM	i	?	i
C=CCn1cc(C(=O)NCc2ccc3c(c2)OCO3)c(=O)c2cc(S(=O)(=O)N(CC)CC)ccc21	i	i	i	i	?
Cc1ccc(-c2nn(CC(=O)NCc3cc(-c4nn(C)c(=O)c5ccccc45)ccc3C)c(=O)c3ccccc23)cc1	-95	16µM	?	?	?
CCOC(=O)C1CCN(C(=O)Cn2ncc3c([nH]c4ccccc43)c2=O)CC1	-68!	i	i	i	i
CN(C)c1ccc(CNC(=O)c2cc3cc(S(=O)(=O)N4CCCCC4)ccc3n2C)cc1	i	i	i	i	nt
CC[C@H](C)[C@@H](C(=O)N1CCCC1c1nccs1)N(C)C(=O)[C@H](CC(C)C)N(C)C(=O)[C@H](Cc1ccc(OC)cc1)N(C)C(=O)/C=C(\C)OC (some centres not stated)	i	i	i	i	i
Cc1ccc(C)c(Cn2c(=O)n(C(C)C)c(=O)c3oc4ccccc4c32)c1	i	i	i	i	nt
CCOC(=O)C(Cc1ccccc1)(Nc1ccccc1OC)C(O)c1ccc(C#N)cc1 (configuration not stated)	-66	nt	nt	nt	nt
SMILES	HCMV antiviral	FMDV inh	Vaccinia mCherry	Vaccinia Venus	HCV inh
COc1cccc2sc(Nc3nc4ccc(NC(C)=O)cc4s3)nc12	-82.5	i	i	i	4.47µM
O=C(COC(=O)c1ccc([N+](=O)[O-])o1)Nc1nc2ccccc2s1	i	i	i	i	10µM
O=C(C[C@H]1C[C@H](C(=O)N2CCCCC2)[C@@]2(CCc3ccccc3)c3[nH]c4cc(-c5ccco5)ccc4c3CCN2C1=O)NCCN1CCOCC1	-101	i	?	10µM	?
Nc1c(-c2nc(-c3cccs3)no2)nnn1-c1cccc(F)c1	i	i	i	i	nt
CCCCNC(=O)C1(C)CCC(=O)N1CCCn1ccnc1 (configuration not stated)	-71	i	i	i	nt
CSCCOC(=O)C1=C(C)NC(=O)NC1c1ccc2c(c1)OCO2 (configuration not stated)	i	i	nt	nt	i
CCCC[C@@H]1C=C(C(=O)O)[C@H](c2ccc(CC)cc2)N1S(=O)(=O)c1ccc(C)cc1	i	i	i	i	0.56µM

Screening results from PubChem.
